Percent Effect data for 40 compounds are collected here from ChEMBL document CHEMBL3988442, “University of Dundee, Small-Polar-MMV Screening Library” (2021).

The structures appear in SMILES notation.

The target in the assay is Shiga toxin 2 (Escherichia coli O157:H7) (UniProt P09385+P09386). In words: E. coli 0.157:H7 Shiga Toxin SOP - stx2 screening assay. The class given is functional. Further details: scale not given: direction of the effect not stated beside the values. The conditions noted are these: 30 µM.
Regarding `c1ccc(Cc2noc(CNC3CCc4ncnn4C3)n2)cc1` (stereo not given), the Percent Effect came out at 2.15%.

Regarding `CN(C)c1ccc(CN(CCCn2ccnc2)Cc2c[nH]cn2)cc1`, the Percent Effect is -38.9%.

Turning to `COc1ccc(CN2CCc3nc(C4CCCCN4C)ncc3C2)cc1` (stereo not given), the Percent Effect was -19.9%.

Take `CC(NC(N)=O)C(=O)N1CCCN(Cc2nccn2C(C)C)CC1` (stereo not given): the Percent Effect came out at 8.58%.

Consider `CC(=O)Nc1nc(C2CCN(C(=O)c3cccnc3)CC2)cs1`, for which the Percent Effect was -3.89%.

For `COc1cccc2c1OCC(CNC(=O)CSc1nc(N)n[nH]1)C2` (stereo not given), the Percent Effect is 6.55%.

Consider `CCCc1noc(CCC(=O)N2CCCC2c2noc(C3CC3)n2)n1` (stereo not given), for which the Percent Effect amounted to 6.31%.

With `Cc1nc(CN2CCCN(CCOc3cccc(C#N)c3)CC2)no1`, the Percent Effect was determined as 19.3%.

On to `O=C1NCCN1C1CCCN(Cc2nnc(-c3ccc(F)cc3)o2)C1` (stereo not given), for which the Percent Effect is -40.1%.

As for `Cc1cccc(OCCC(=O)N(C)CCC#N)c1C`, the Percent Effect turned out to be 8.57%.

For `Cc1ccc(-c2cccc(-c3ccn(CCN4CCCC4)n3)c2)nn1`, the Percent Effect is -13.8%.

Take `c1csc(-c2nc(CN3CCn4c(nnc4C4CC4)C3)co2)c1`: the Percent Effect is 1.36%.

With `O=C(NCC1CC1)C1CN(C(=O)c2cccc(Cl)c2)CC12CCOCC2` (stereo not given), the Percent Effect is -14.2%.

For the compound `O=C(NC[C@]12COC[C@H]1CN(Cc1nccs1)C2)c1ccccc1`, the Percent Effect is -14.5%.

As for `O=C(NCCNc1ncccn1)c1ccc(-c2ccco2)[nH]c1=O`, the Percent Effect is 10.7%.

`COCCN1CCC(CN(CC2CCCO2)C(=O)COC)CC1` (stereo not given): the Percent Effect is -0.207%.

For `CCc1ccc(NC(=O)N2C[C@H]3C[C@H](C(=O)NC)[C@@H](C2)O3)cc1`, the Percent Effect was -5.17%.

With `CCN(CCNC(=O)c1ccccc1Br)C1CC1`, the Percent Effect worked out at 9.65%.

As for `CC(C)c1csc(C2CCCN(C(=O)Cn3ccccc3=O)C2)n1` (stereo not given), the Percent Effect was -29.5%.

`CCN(Cc1nc2c(cnn2C)c(=O)[nH]1)c1cccc(Cl)c1`: the Percent Effect turned out to be 19.9%.

On to `Cc1noc(C)c1CNCC1CCN(CC(O)c2ccccc2)CC1` (stereo not given), for which the Percent Effect is -21.8%.

Regarding `CN(C)C(=O)c1ccc2c(c1)N(C)C(CC(=O)NC(C)(C)CO)CO2` (stereo not given), the Percent Effect is -25.6%.

With `Cn1ccnc1CN1CCCCC1Cn1cccn1` (stereo not given), the Percent Effect worked out at 11.2%.

On to `CN(C)C(=O)Cc1nc(CN2CCOC(Cn3cccn3)C2)cs1` (stereo not given), for which the Percent Effect is -20.8%.

In the case of `OC(CN1CCN(c2ncccn2)CC1)c1cccc(F)c1` (stereo not given), the Percent Effect is -4.85%.

As for `Cn1cc(-c2cnc(N3CCOCC3)nc2)cc1C(=O)NCCO`, the Percent Effect is -9.13%.

Turning to `COc1ccccc1Oc1ncccc1CNC(=O)C(C)N1CCCC1` (stereo not given), the Percent Effect came out at 6.37%.

For `CCn1cc(CN(C)S(=O)(=O)c2cnn(CC)c2C)c(C)n1`, the Percent Effect turned out to be 3.32%.

`CC(C)(C)c1cnc(CN2CCC[C@H]2CO)o1`: the Percent Effect is -5.47%.

As to `Cc1cc(C)c(CNC(=O)N(C)CC2CCCCO2)c(=O)[nH]1` (stereo not given), the Percent Effect stood at 28.8%.

As to `Cc1cc(=O)[nH]c(NCCNC(=O)C(c2ccc(F)cc2)N(C)C)n1` (stereo not given), the Percent Effect is -65.1%.

Consider `Cc1nn(C)c(Cl)c1C1CCCN1C(=O)c1cc(Cl)c[nH]1` (stereo not given), for which the Percent Effect was found to be 16.5%.

As for `Cc1nc(C(=O)N2CCCC(c3cccc(-n4ccnc4)n3)C2)co1` (stereo not given), the Percent Effect was 3.79%.

For the compound `NC(=O)C1CCCN(Cc2c(-c3ccco3)[nH]c3ncccc23)C1` (stereo not given), the Percent Effect came to 3.34%.

Turning to `CN(C)C(=O)CNC(=O)c1ccc(Cl)cc1F`, the Percent Effect is -8.79%.

Take `CC(=O)NC(C)CC(=O)NCc1cccnc1Oc1ccccc1C` (stereo not given): the Percent Effect stood at 2.41%.

In the case of `CCOc1ncccc1CNC(=O)Nc1ccc(N(C)C)nc1`, the Percent Effect was -48.5%.

On to `COCC(O)CN(C)C(=O)NC1CCN(Cc2ccccn2)CC1` (stereo not given), for which the Percent Effect is -36.8%.

With `Cc1noc([C@@H]2CC[C@@H]3[C@@H](CCN3S(=O)(=O)c3cccnc3)O2)n1`, the Percent Effect is -18.4%.

Turning to `O=C(Nc1nncs1)NC1CCOc2ccccc21` (stereo not given), the Percent Effect is -45.8%.
